Paper PMC13494018
Values without a mark were called inactive. The rule behind the calls is not given here.

Target: VTCN1, Q7Z7D3
Sequence (Q7Z7D3 whole entry): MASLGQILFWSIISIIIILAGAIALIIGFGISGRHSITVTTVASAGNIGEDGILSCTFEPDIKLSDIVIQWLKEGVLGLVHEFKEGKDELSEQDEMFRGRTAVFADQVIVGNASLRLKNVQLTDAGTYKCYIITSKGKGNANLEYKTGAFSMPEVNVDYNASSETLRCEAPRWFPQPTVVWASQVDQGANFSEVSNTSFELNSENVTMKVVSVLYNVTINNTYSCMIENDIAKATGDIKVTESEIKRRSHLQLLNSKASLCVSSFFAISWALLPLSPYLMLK

B1: design_599_7ce25d4d-e004-4b84-a16f-baf856d943ab_2060_dldesign_0_cycle1_af2pred (protein)
chain: SSLDKKIAEEALKTAREGRKKVEELVKAGKYEEALALAKELREKMLKVYEELVKEGGTIEGIQAAFSAAMLMESAESYAKTKLEAAK
binding in a display sort: not found

B2: design_599_7ce25d4d-e004-4b84-a16f-baf856d943ab_1823_dldesign_0_cycle1_af2pred (protein)
chain: NISEENKKLAAAEQAKFTAEAAIKKVKATTPEEAKKVAEEAIKRLEKLGKVGEEAAKVAKEEIAKLKATAEKVAA
binding in a display sort: not found

B3: design_599_7ce25d4d-e004-4b84-a16f-baf856d943ab_1925_dldesign_0_cycle1_af2pred (protein)
chain: AQAVLDEAKKAADKAIALANQAIALAKTDLAAGKAKMEEALEELTEADYLADKAAKAGATEEAKKVRDKAKAAIDAARATIKAA
binding in a display sort: not found

B4: design_599_7ce25d4d-e004-4b84-a16f-baf856d943ab_2004_dldesign_0_cycle1_af2pred (protein)
chain: DARKKAAELFKEAGKLATEAAKASPEEGKKLAEEAVAKVKEAAKVLGRERIGENFIKQIVAGRKSREIAGYQLEARADAIAA
binding in a display sort: not found

B5: design_599_7ce25d4d-e004-4b84-a16f-baf856d943ab_2014_dldesign_0_cycle1_af2pred (protein)
chain: AELKAKAAIARVEFQAENIIEAGKKNGKEAEKIVKAAEETVKKAKEEIEKDPERAWEIAEKYIRELQEKARELIEKA
binding in a display sort: not found

B6: design_600_24101276-ad9d-4944-b73e-53bb160363ad_1126_dldesign_0_cycle1_af2pred (protein)
chain: SEEAKKLLEELKKAAEEAIAKAKELEKEDPAKAAEYAKKALKELRAKGKEIAELDPAFAPEAGAEVQKVQEYRAEAEAKALRKK
binding in a display sort: not found

B7: design_600_24101276-ad9d-4944-b73e-53bb160363ad_1440_dldesign_0_cycle1_af2pred (protein)
chain: SEKVKKDSEAIRKLVKAVKEAGKAAKAAAKAAPEVAAVAEAAQKASAQLVFEALDEENIEEAAKKAEEAIKAAAEAVKAAAKAAK
binding in a display sort: not found

B8: design_600_24101276-ad9d-4944-b73e-53bb160363ad_768_dldesign_0_cycle1_af2pred (protein)
chain: AEDLKKAIEKIKKEVGEEAAKLVGEALKAKQAAADDPSLAETQLKKVEELEKEAKKLDPKAAKLVSKIKKVVKRMVEN
binding in a display sort: not found

B9: design_600_24101276-ad9d-4944-b73e-53bb160363ad_1283_dldesign_0_cycle1_af2pred (protein)
chain: EEEKKEIAKKTEEYYKELLKVAKEVAAKDPSKKPELAKLTDEAAQYVAEAKAGLNPEEALEKVKKLLEEAKKIA
binding in a display sort: not found

B10: design_599_7ce25d4d-e004-4b84-a16f-baf856d943ab_1942_dldesign_0_cycle1_af2pred (protein)
chain: KEEIKKIAEEAIEKAENAKTKEQAAEAAKLAAEALKKVGAEKAAKRAEEVAKKAKEGSDSEVPELSKETLILAEQVLFAV
binding in a display sort: not found

B11: design_600_24101276-ad9d-4944-b73e-53bb160363ad_894_dldesign_0_cycle1_af2pred (protein)
chain: MTVEEYLKQAKEAGEEAIKILKETAKKDPSSKDVADMLIKAVETTLKEGSEKAKKEGAEKAKQLLEKMKLGLRTAKRLLENVERSE
binding in a display sort: not found

B12: design_600_24101276-ad9d-4944-b73e-53bb160363ad_1218_dldesign_0_cycle1_af2pred (protein)
chain: DEEKKKKAAEALDKAAELAKKAAEDEKYLPEALKALKETAKLAGEALGAEAAHAILEARAVVKAKGKEGAKEAAEVLEELRKKVR
binding in a display sort: not found

B13: design_600_24101276-ad9d-4944-b73e-53bb160363ad_984_dldesign_0_cycle1_af2pred (protein)
chain: AKEEDLKKAEEELKKFAEEAAKELKEAGAKKQDIESTKEYGEHRAEAVVTTSKKKGLSPEELKKLVKEAKERIKKYKENKL
binding in a display sort: not found

B14: design_599_7ce25d4d-e004-4b84-a16f-baf856d943ab_2233_dldesign_0_cycle1_af2pred (protein)
chain: SLVANIGQDIRSEAIAKAKLGGAEGAKEGAELAREAAVAFRKLGEASTPELKELAEKAAEIMERVSERLEEEAKRKAA
binding in a display sort: not found

B15: design_599_7ce25d4d-e004-4b84-a16f-baf856d943ab_1788_dldesign_0_cycle1_af2pred (protein)
chain: MEEERREEGRRLAEELVEKAKKAKELAKSGEKIEEAKKLLKEAREEAKKAAKAGLLTPEELKEVADAIHEAYEAIAEGEAKK
binding in a display sort: not found

B16: design_600_24101276-ad9d-4944-b73e-53bb160363ad_953_dldesign_0_cycle1_af2pred (protein)
chain: DAKKAAADALVATAAAEDPSLKPLAQEVADKAIASEDGLKAAKEGMTALAKKYPEYAKAFAAAMQAFYETYNEAEFKKKKA
binding in a display sort: not found

B17: design_600_24101276-ad9d-4944-b73e-53bb160363ad_105_dldesign_0_cycle1_af2pred (protein)
chain: GEEEEKKKKAVEKAKKALEQTKKAADKGTALDPSAKPEFDKIVKEAEKELKKAEEGDAETAKKAAKEAIEEAHKAYELRAEVEAKAIR
binding in a display sort: not found

B18: design_600_24101276-ad9d-4944-b73e-53bb160363ad_1044_dldesign_0_cycle1_af2pred (protein)
chain: MTPEERKALALKEQAEHTAKAGKKLGAKDPEAALKAAERLKKLAERAKKTGTEEGKEAAKLAEEYAKELEKLAKKAKE
binding in a display sort: not found

B19: design_600_24101276-ad9d-4944-b73e-53bb160363ad_551_dldesign_0_cycle1_af2pred (protein)
chain: GSSAANALADAQRKALKELQAVGKEAEKVSPEAAKKAAEYRDKLLDGETVEEVEAVKEEGLKEVTAMIEKAKAA
binding in a display sort: not found

B20: design_600_24101276-ad9d-4944-b73e-53bb160363ad_1404_dldesign_0_cycle1_af2pred (protein)
chain: SLKEEIKNKEKSGKNNVEAAKMAAEEGDITFAKSAIAAAKKAIEQLKELAKKATPEVAKEGKEAAEKLEKEREEAEKLLKKKEA
binding in a display sort: not found

B21: design_600_24101276-ad9d-4944-b73e-53bb160363ad_146_dldesign_0_cycle1_af2pred (protein)
chain: SKIYKLYGELTVEILKEKAEEAVELAKEGKAEEAKKYLKEAYERAKARAERLKEIDPEAGKEALKAVEKTYKEYEKELEKAIKEN
binding in a display sort: not found

B22: design_600_24101276-ad9d-4944-b73e-53bb160363ad_769_dldesign_0_cycle1_af2pred (protein)
chain: NEELIKFKAKAYSTAYSTAHTVAAAEKIAKTGTPEEAAKAKAAAAKALARLKEVGKEAKKKGPEYAKAFEEAAKEGEKVLKELLA
binding in a display sort: not found

B23: design_600_24101276-ad9d-4944-b73e-53bb160363ad_1344_dldesign_0_cycle1_af2pred (protein)
chain: SFKKEAAIESSKELLDQAVAAAKADPARATEIAKTGLKKATERAKKAGEEAYKTVKEYGEKLLAEVEAAAKAAA
binding in a display sort: not found

B24: design_600_24101276-ad9d-4944-b73e-53bb160363ad_1035_dldesign_0_cycle1_af2pred (protein)
chain: EKLEEAEKERDKAVDKLAALVAKALGPEAGAKARAAAKKGLAALKAVVAEAAKTSGLTAELAKALHEVYQATAEAELLKKK
binding in a display sort: binds (active)

B25: design_600_24101276-ad9d-4944-b73e-53bb160363ad_1497_dldesign_0_cycle1_af2pred (protein)
chain: DEAHKRAKALYEEDRALQKELRKKAKEAKEMAKEFADDPVWKAKAEEASKLNLQALFDPENKETREKGEKTYEEVYKKYKELKKKK
binding in a display sort: not found

B26: design_600_24101276-ad9d-4944-b73e-53bb160363ad_591_dldesign_0_cycle1_af2pred (protein)
chain: AEAEYKKAKELLKKAKEALKKNPEEALKLAKEAVEAAKKAAEADPSLAPELGKYAQEALQIISEARFKIS
binding in a display sort: not found

B27: design_599_7ce25d4d-e004-4b84-a16f-baf856d943ab_1969_dldesign_0_cycle1_af2pred (protein)
chain: MKVEEEVKKTKKVAEEAIKRAEEERKKASPELKEETEEVIKKAKEYMEKAEKAVKEGDYEKAKEYAKKMATYASELIALVNAIKH
binding in a display sort: not found

B28: design_599_7ce25d4d-e004-4b84-a16f-baf856d943ab_2019_dldesign_0_cycle1_af2pred (protein)
chain: GEELREKLLKEAEEAVKAAAADVPEMKDRLLAQMEKAKAAPLSKAPTELARLGSLLMAAAFATGSKTAEEAAEIAADAALKLK
binding in a display sort: not found

B29: design_599_7ce25d4d-e004-4b84-a16f-baf856d943ab_1749_dldesign_0_cycle1_af2pred (protein)
chain: MEKEEELKYGEELLKKAREEAKKKIEKAAKEGKIAEGAQEAIQVINEYSFEAAKKAKKEEVKKKIWEKGKEIKKEVVERAKELVKEQE
binding in a display sort: not found

B30: design_600_24101276-ad9d-4944-b73e-53bb160363ad_413_dldesign_0_cycle1_af2pred (protein)
chain: ITPEEAKKLMENIAEAAKDMATWNPAAAETIAKSATKRMESIGKKAGIEEEAKKYSEEVKKFAKEVKEKS
binding in a display sort: not found

B31: design_599_7ce25d4d-e004-4b84-a16f-baf856d943ab_2320_dldesign_0_cycle1_af2pred (protein)
chain: SVKSRAESAYVTAAARHAKEKAAADPAYAELYGKVLFGFYDTLDDPSAAEETYALDPELAPKLLEEMEKVGKAAADAELAK
binding in a display sort: not found

B32: design_599_7ce25d4d-e004-4b84-a16f-baf856d943ab_1912_dldesign_0_cycle1_af2pred (protein)
chain: MEKLKELLEKTKELAKKGVEYAKKGDEEKARKYMLEARKYAEEAKKLDPEAGKEAAKIIQEAYEEMAEARFEVN
binding in a display sort: not found

B33: design_600_24101276-ad9d-4944-b73e-53bb160363ad_1238_dldesign_0_cycle1_af2pred (protein)
chain: AVKEQAKALAEAGLKADVETAKKYAAAAVLLAFDSSDTEDVKYAAELLKKAAKEATDPEKKEAFERAARVVERAAEDMRKAEER
binding in a display sort: not found

B34: design_600_24101276-ad9d-4944-b73e-53bb160363ad_1181_dldesign_0_cycle1_af2pred (protein)
chain: AAEEEIKKAITEAKDAALDSAYIAAKDPSKAAEAEAAYNAALGKLEEALKVLDEETRKKAIQSVKNIRDSTYEASKKSLKS
binding in a display sort: not found

B35: design_600_24101276-ad9d-4944-b73e-53bb160363ad_124_dldesign_0_cycle1_af2pred (protein)
chain: NEMKKKAEELQKKARKLREVVKKGPKDAAEAKKAAEEAKKVAEEAEKAIEEDPSADPKTIAKLQRAAFSAEAAAKQLEKWL
binding in a display sort: not found

B36: design_600_24101276-ad9d-4944-b73e-53bb160363ad_358_dldesign_0_cycle1_af2pred (protein)
chain: DALAAGIVAAMREDPARGAAAARNAALQYEDDPAAYEAVKAAALAAAAADPAVAAALAAAFDAAAKEVSA
binding in a display sort: not found

B37: design_599_7ce25d4d-e004-4b84-a16f-baf856d943ab_2071_dldesign_0_cycle1_af2pred (protein)
chain: GKAKEIAKKGAEELGKALGEEAKVDADIAAEQAEMQPTPELMAEAFKRGAKRIGEKTGKLEKAEEVAKKTVKAIKE
binding in a display sort: not found

B38: design_600_24101276-ad9d-4944-b73e-53bb160363ad_1012_dldesign_0_cycle1_af2pred (protein)
chain: VEELVKKAAEKKEKAVELIDEGKLEEAEKEAEELKKLAEEIKKKDPKLGEEALKGARALKRLIKEAKEAEEK
binding in a display sort: not found
